Screens deposited in PubChem by National Center for Advancing Translational Sciences (NCATS).
Hits are enriched below; roughly 10% of the tested compounds scored in any of these assays.
G9a block: qHTS Assay for Inhibitors of Histone Lysine Methyltransferase G9a; G9a H3K9 monomethylation, AlphaScreen, 2 h; Potency, µM (titrated, usually from 102 µM), for inactives: top-dose activity, negative = inhibition, usual class: inhibitors; hit rate 8.8% among 350,000; further: on the % scale 0 is the no-effect control and ±100 the full control effect; nearly all actives have a fitted effect of over 75% in size
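Chemiluminescent proximity detection of H3K9 monomethylation, read after 10 min bead incubation in the dark. Reaction: 20 nM G9a, 500 nM biotin-H3K9 peptide, 20 uM SAM cofactor, 2 h, room temperature, following 15 min enzyme-compound preincubation.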
HP1b chromo inh: HTS for Inhibitors of HP1-beta Chromodomain Interactions with Methylated Histone Tails. Chromobox protein homolog 1 (Homo sapiens), P83916. hit rate 0.56% among 390,000. AID 540317, 2011. AlphaScreen HP1-beta / biotin-H3K9me3 peptide binding. Potency, µM (titrated, usually from 114 µM), without a hit: top-dose activity change, negative = inhibition, usual class: inhibitors; further: nearly all actives have a fitted effect of over 70% in size
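AlphaScreen: HP1-beta (50 nM) preformed 30 min with biotin-H3(1-18)K9me3 peptide (50 nM) in PBS pH 7.4, 0.01% Tween-20. Compound added for 30 min at RT, then streptavidin donor/nickel chelate acceptor beads (10 ug/mL) for 30 min.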
GLS inh: qHTS for Inhibitors of Glutaminase (GLS). hit rate 0.21% among 410,000. Glutaminase kidney isoform, mitochondrial (Homo sapiens), O94925. Potency, µM (highest dose often 45.5 µM), for the others: at the top dose activity change, negative = inhibition, most hits filed as inhibitors. GLS enzymatic activity, qHTS titration; further: on the % scale 0 is the no-effect control and ±100 the full control effect
Target sequence (O94925 whole entry, looked up, canonical isoform): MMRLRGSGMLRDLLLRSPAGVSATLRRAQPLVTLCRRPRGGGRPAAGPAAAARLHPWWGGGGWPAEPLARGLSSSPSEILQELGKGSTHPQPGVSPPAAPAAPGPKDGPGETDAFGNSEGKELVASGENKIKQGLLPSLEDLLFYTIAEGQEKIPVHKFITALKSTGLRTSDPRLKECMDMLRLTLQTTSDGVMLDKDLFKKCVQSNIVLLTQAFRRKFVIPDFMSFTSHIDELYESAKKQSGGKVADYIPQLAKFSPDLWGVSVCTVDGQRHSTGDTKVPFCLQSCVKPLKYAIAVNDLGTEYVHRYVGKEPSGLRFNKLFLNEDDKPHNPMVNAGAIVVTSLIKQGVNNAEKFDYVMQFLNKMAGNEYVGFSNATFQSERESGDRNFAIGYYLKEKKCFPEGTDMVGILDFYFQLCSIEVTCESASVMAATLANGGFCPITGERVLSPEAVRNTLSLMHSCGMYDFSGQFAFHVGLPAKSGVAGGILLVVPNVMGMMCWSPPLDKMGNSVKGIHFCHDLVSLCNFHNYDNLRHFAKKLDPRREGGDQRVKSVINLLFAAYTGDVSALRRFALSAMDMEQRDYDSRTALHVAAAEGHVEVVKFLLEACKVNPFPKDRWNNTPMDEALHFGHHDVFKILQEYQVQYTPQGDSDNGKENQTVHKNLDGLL
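Enzyme dispensed in phosphate buffer (45 mM, pH 8.2, 0.02% Tween-20), compounds pinned in, then 1 mM L-glutamine solution and the glutamate oxidase–HRP–Amplex Red mix added; fluorescence read immediately and again after 30 min at room temperature.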
BAZ2B block: qHTS Assay for Inhibitors of BAZ2B; Bromodomain adjacent to zinc finger domain protein 2B (Homo sapiens), Q9UIF8; AlphaScreen BAZ2B-H3K14Ac peptide displacement; Potency, µM (titrated, usually from 114 µM), for inactives: at the top dose activity change, negative = inhibition, actives largely listed as inhibitors; hit rate 4.4% among 360,000; further: on the % scale 0 is the no-effect control and ±100 the full control effect; nearly all actives have a fitted effect of over 60% in size
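Protein-peptide AlphaScreen: BAZ2B 50 nM, b-H3K14Ac 50 nM, 1x PBS pH 7.4 + 0.01% Tween-20. Preincubation 30 min RT; cpd 30 min RT (top 110 uM); beads 20 min RT, light-protected.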
JMJD2A Tudor: qHTS Assay for Inhibitors of JMJD2A-Tudor Domain. hit rate 4.4% among 390,000. Potency, µM (highest dose often 114 µM), without a hit: at the highest dose activity change, negative = inhibition, most hits filed as inhibitors. Lysine-specific demethylase 4A (Homo sapiens), O75164. AlphaScreen JMJD2A-Tudor / H3K4me3 peptide binding; further: on the % scale 0 is the no-effect control and ±100 the full control effect; nearly all actives have a fitted effect of over 50% in size
Numbers without * were called inactive; ? = inconclusive; · = not tested or not shown; [ ] = remark or other dose. The call rests on the fitted dose curve; in most records, active means well fitted curve in the direction sought with a large enough effect; inconclusive means small, poorly fitted or top-dose-only effect, or another doubt; inactive means no such curve, though single readings can be large; an effect the other way counts as inactive or inconclusive. Potency means the concentration at half of the fitted maximal effect.

SMILES	G9a block	HP1b chromo inh	GLS inh	BAZ2B block	JMJD2A Tudor
CCn1nc(C(=O)Nc2ccc(S(=O)(=O)Nc3nccs3)cc2)c2ccccc2c1=O	?	-5%	-4%	?	-19%
CCOc1ccc(NC(=S)N(CCc2c(C)[nH]c3ccc(C)cc23)Cc2ccncc2)cc1	40µM*	-20%	11%	35µM*	25µM*
CCOc1ccc(NC(=O)CN(C)C(=O)c2ccccc2CCc2ccccc2)cc1OCC	56µM*	40%	-4%	-3%	-33%
COc1ccc2c(c1)NC(c1ccc(Cl)cc1)=NC(c1cccs1)=N2	?	?	5%	-28%	14µM*
Nc1ccn([C@@H]2O[C@H](CO)[C@@H](O)[C@H]2O)c(=O)n1	·	50%	-1%	·	-17%
O=C(NCCCN1CCCC1=O)C(=O)Nc1cccc(F)c1	2%	43%	-3%	-2%	7%
Cc1ccc(Cl)c(OC(=O)c2ccc(N3CCOCC3)c([N+](=O)[O-])c2)c1	28µM*	?	13%	?	?
O=C(COC(=O)/C=C/c1ccc([N+](=O)[O-])cc1)Nc1ccc(F)cc1	-9%[12.7 µM]	2%	1%	5%	-22%
Cc1ccc2c(nc3s/c(=C\c4ccc(-c5ccccc5C(=O)O)o4)c(=O)n32)c1C	18µM*	-18%	?	56µM*	?
CN1CCN(C(=O)CN(C2CCCCC2)S(=O)(=O)c2ccccc2)CC1	19%	0%	24%	4%	-9%
O=C(Cc1coc2ccc3ccccc3c12)N1CCCC1	?	18%	4%	-25%	-25%
O=C(CSc1nc2ccccc2n1CC(=O)N1CCOCC1)N1CCCC1	-47%[59 µM]	18%	-3%	-1%	-15%[57.1 µM]
Oc1cccc(-c2nc(-c3cccs3)c(-c3cccs3)[nH]2)c1	?	-2%	9%	40µM*	?
CCOC(=O)C1=C(CN2CCN(c3ccccc3F)CC2)NC(=O)NC1c1ccc(Cl)cc1 (stereo not given)	?	2%	2%	·	?
COCCCNC(=O)c1ccc2c(c1)NC(=O)C(C(C)C)N2 (stereo not given)	3%[59 µM]	20%	4%	2%	-14%
Cc1ccc(C2C(C(=O)c3sc(C)nc3C)=C(O)C(=O)N2CCN(C)C)o1 (stereo not given)	45µM*	10%	0%	13%	-31%
COc1cc(CNn2cn[nH]c2=S)ccc1OCC(=O)NC(C)(C)C	18µM*	52%	-5%	-33%	?
O=C1c2ccccc2C(=O)N1CCc1ccccc1	·	?	-15%	·	56µM*
COc1cc(C2SCC(=O)N2CCN2CCCCC2)ccc1O (stereo not given)	50µM*	31%	28%	-14%	-1%
Cn1cc(Cl)c(-c2n[nH]c(=S)n2-c2ccc(F)cc2)n1	7.9µM*	47%	5%	-3%	?
COC(=O)CC(c1ccc(C#N)cc1)n1c(C)ccc1C (stereo not given)	6%	15%	-8%	-19%	-20%
O=S(=O)(NCCSCc1ccc(Cl)cc1Cl)c1ccc2c(c1)OCCO2	24%	2%	-3%	1%	79µM*
C#CCOCCOCCOCCNc1nc(N2CCOCC2)nc(N2CCN(C(=O)[C@H](CCCCN)n3cc([C@@H](N)C(C)CC)nn3)CC2)n1 (stereo not given in full)	?	36%	0%	-37%	-11%
CCOCCn1c(N2CCN(c3ccccc3)CC2)nc2c1c(=O)n(C)c(=O)n2C	-6%[12.7 µM]	19%	-2%	-1%	-8%
O=C(NCc1ccccc1)C1Nc2ccc(OC(F)(F)F)cc2C2C=CCC12 (stereo not given)	·	16%	-4%	·	-31%
O=c1cc(O)n(-c2ccc(F)cc2)c(=S)[nH]1	32µM*	33%	15%	-1%	-3%
COc1ccc(Cn2nnnc2C(c2ccccn2)N2CCN(c3ccc(O)cc3)CC2)cc1 (stereo not given)	·	?	·	·	32µM*
O=C(Nc1ccccc1)Nc1ccc(C(=O)N2CCCC2)cc1	-3%	31%	4%	-18%	-6%
